Shown are actives, neighbours in structure and some others; about 2.5% of the full set was active somewhere.
OvCa metastasis = inhibitors of ovarian cancer cell adhesion and invasion in omental model. 0.1% of 46,000 active. Potency, µM (doses to about 45.8 µM), most hits filed as inhibitors. SKOV3ip1-GFP adhesion/invasion on 3D omental model, fluorescence; further: nearly all actives have a fitted effect of over 65% in size
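qHTS, 4-pt dose (0.36-46 umol/L); SKOV3ip1-GFP, 1,200 cells/well, no FBS; primary omental fibroblast/mesothelial co-culture 48 h pre-grown; 2 h RT + 16 h 37 C; PBS wash, 4% PFA; GFP count 488/509 nm.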
GALK inh = inhibits human galactokinase; P51570; recombinant GALK, Kinase-Glo ATP luminescence, 1 h; Potency, µM (highest dose often 57.5 µM), most hits filed as inhibitors; 44,000 tested, under 10 active; AID 1347072
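Human GALK (5 nM) was incubated with 35 uM ATP and 100 uM galactose in 20 mM HEPES pH 8.0 with MgCl2, NaCl, DTT and BSA for 1 h at room temperature. Remaining ATP was measured by Kinase-Glo Plus luminescence.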
NTMT1 inh = blocks human N-terminal methyltransferase 1 activity. Q9BV86. NTMT1 MTase-Glo SAH luminescence, purified enzyme. Potency, µM (top dose mostly 114 µM), actives largely listed as inhibitors. 2.5% of 59,000 active; further: nearly all actives have a fitted effect of over 65% in size
Target sequence (Q9BV86 whole entry, looked up): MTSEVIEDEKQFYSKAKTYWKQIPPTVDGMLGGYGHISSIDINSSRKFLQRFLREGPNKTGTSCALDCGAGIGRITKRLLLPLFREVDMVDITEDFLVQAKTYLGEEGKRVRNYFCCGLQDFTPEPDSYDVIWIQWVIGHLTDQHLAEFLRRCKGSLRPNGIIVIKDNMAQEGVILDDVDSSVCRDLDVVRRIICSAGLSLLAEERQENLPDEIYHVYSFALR
HTT promoter inh = HTT promoter inhibition; HEK293 HTT promoter firefly luciferase reporter, 24 h; Potency, µM (series often up to 57.5 µM), actives largely listed as inhibitors; 0.93% of 48,000 active; AID 1508623; further: nearly all actives have a fitted effect of over 50% in size
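Luminescence was read after Dual-Glo reagent and a 10 min room-temperature incubation. Values were normalized to vehicle (0% activity) and zero RLU (-100% activity). Reporter HEK293 cells had been exposed to compounds (up to 57.5 uM final) for 24 h.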
HTT-AS act = HTT-AS promoter activation | HEK293 HTT-AS promoter firefly luciferase reporter, 24 h; response scale: percent change from vehicle, -100% = no light | Potency, µM (top dose mostly 57.5 µM), actives largely listed as activators | 0.24% of 48,000 active | AID 1508624; further: nearly all actives have a fitted effect of over 55% in size
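Luminescence was read after Dual-Glo reagent and a 10 min room-temperature incubation. Values were normalized to vehicle (0% activity) and zero RLU (-100% activity). Reporter HEK293 cells had been exposed to compounds (up to 57.5 uM final) for 24 h.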
PTAP-TSG101 blk = blocks PTAP binding to human TSG101, validation; Q99816; Fluorescence polarization, FITC-PTAP peptide/Tsg101, 20 min; Potency, µM (highest dose often 115 µM), most hits filed as inhibitors; 44,000 tested, under 10 active
Target sequence (Q99816 whole entry, looked up): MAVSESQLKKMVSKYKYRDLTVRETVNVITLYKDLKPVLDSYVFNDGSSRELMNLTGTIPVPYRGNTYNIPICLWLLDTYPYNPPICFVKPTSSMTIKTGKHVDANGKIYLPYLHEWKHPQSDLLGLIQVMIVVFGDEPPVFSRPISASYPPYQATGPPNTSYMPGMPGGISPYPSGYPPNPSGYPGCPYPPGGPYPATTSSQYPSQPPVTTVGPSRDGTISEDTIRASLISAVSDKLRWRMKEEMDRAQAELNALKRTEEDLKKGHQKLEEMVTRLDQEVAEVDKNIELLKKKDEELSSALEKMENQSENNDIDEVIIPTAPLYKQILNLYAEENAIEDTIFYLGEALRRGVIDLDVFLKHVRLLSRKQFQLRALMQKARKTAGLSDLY
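Steps: Tsg101 binding domain (10 uM final) in HEPES pH 7.5/NaCl/Tween 20/EDTA/TCEP; add compound; add FITC-PTAP peptide (50 nM final); incubate 20 min r.t.; read polarization.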
A number is an active result; n = inactive; u = inconclusive; x = no result shown; ! = a repeat was not active; [ ] = remark or other dose. The call rests on the fitted dose curve; in most records, active means well fitted curve in the direction sought with a large enough effect; inconclusive means small, poorly fitted or top-dose-only effect, or another doubt; inactive means no such curve, though single readings can be large; an effect the other way counts as inactive or inconclusive.

SMILES | OvCa metastasis | GALK inh | NTMT1 inh | HTT promoter inh | HTT-AS act | PTAP-TSG101 blk
FC(F)(F)c1ccc(CNc2ccc(Cc3c[nH]c4ncc(Cl)cc34)cn2)cn1 | x | x | n | x | x | x
CC1=C(C(=O)N(C)C)C(c2ccccc2Br)N=C(Nc2nc3ccccc3o2)N1 (configuration not stated) | x | x | n | x | x | x
Cc1csc(CNc2ncnc3ccc(-c4ccc5c(c4)OCO5)cc23)c1 | x | x | n | x | x | x
CCc1ccc(NC(=O)CSc2nnc3[nH]c(=O)cc(-c4ccccc4)n23)cc1 | n | n | n | n | n | n
CNC(=O)c1ccccc1Nc1nc(Nc2ccc3c(c2OC)CCCC(N2CCN(CCO)CC2)C3)ncc1Cl (configuration not stated) | x | x | n | x | x | x
CCOC(=O)c1oc2c(c1C)-c1nn(Cc3ccc(Cl)cc3)cc1CC2 | n | n | n | u | n | n
Cc1ccc(NCc2cccn2-c2nnc(N3CCC(C(=O)NCCC(C)C)CC3)s2)cc1 | u | n | u | u | n | n
CCCCNC(=O)c1ccc(-c2nc(CN3CCc4ccccc43)c(C)o2)cc1 | n | n | n | n | n | n
CCOC(=O)C1CCN(C(=O)Cn2c(=O)cc(C)c3c(C)nn(C)c32)CC1 | n | n | n | u | n | n
N[C@H](Cc1ccccc1)C(=O)Nc1ccc(Cl)cc1C(=O)c1ccc[nH]1 | x | x | 28µM | x | x | x
Cc1ccc(NS(=O)(=O)c2cc(Br)cc3c2N(C(=O)C2CC2)CC3)cc1C | n | n | n | 5.62µM | n | n
O=C(O)CCCCN(CCc1ccccc1OCc1ccc(CCc2ccccc2)cc1)Cc1ccc(C(=O)O)cc1 | x | x | n | x | x | x
c1ccc(CNc2nc(NCc3ccccc3)c3ccccc3n2)cc1 | n | x | 45µM! | u | n | x
COc1cccc(N2CCN(C(=O)c3ccc4nc(N5CCC(C)CC5)sc4c3)CC2)c1 | n | n | n | u | n | n
Cc1oc(-c2ccc(C(=O)NCc3ccccc3Cl)cc2)nc1CN1CCc2ccccc21 | n | n | n | 14µM | n | n
O=C(/C=C\c1ccc(O)cc1)N[C@@H](Cc1ccc(O)cc1)C(=O)O | x | x | n | x | x | x
Cn1cncc1[C@@](N)(c1ccc(Cl)cc1)c1ccc2c(c1)c(-c1cccc(Cl)c1)cc(=O)n2C | n | x | 22µM! | n | n | x
COc1ccccc1N1CCN(S(=O)(=O)c2ccc(F)c(C(=O)Nc3ccc(C)c(F)c3)c2)CC1 | n | n | n | u | n | n
CC(C)c1ccc(NC(=O)c2ccc(F)c(S(=O)(=O)N3CCc4ccccc4C3)c2)cc1 | n | n | n | 11µM | n | n
CN(C)CCC[C@@]1(c2ccc(F)cc2)OCc2cc(C#N)ccc21 | x | x | 25µM | n | n | x
CC(=O)O[C@@H]1C2=C(O)C(=O)[C@](C)(OC(C)=O)C(=O)C2=CO[C@@]12O[C@@H](C)CC[C@H]2OC(C)=O | x | x | n | x | x | x
O=C(CCS(=O)(=O)c1nc(-c2cccs2)cc(C(F)(F)F)n1)Nc1ccc(Br)cc1 | 3.16µM | n | n | u | n | n
CC(=O)c1ccc(N2CCN(C(=O)Nc3ccc(C(C)C)cc3)CC2)cc1 | n | n | n | 22.4µM | n | n
CCOc1ccc(NC(=O)c2ccc(F)c(S(=O)(=O)N(CC)Cc3ccccc3)c2)cc1 | n | n | n | 2µM | n | n
Cc1ccc(-c2onc(C)c2C)cc1S(=O)(=O)N1CCOc2ccc(Cl)cc21 | n | n | n | u | n | n
SMILES | OvCa metastasis | GALK inh | NTMT1 inh | HTT promoter inh | HTT-AS act | PTAP-TSG101 blk
COc1ccccc1N1CCN(S(=O)(=O)c2cc(C(=O)Nc3ccc(Oc4ccccc4)cc3)ccc2F)CC1 | n | n | n | 1.4µM | n | n
O=C(NCCCN1CCCCC1)c1cc(Sc2ccc(Cl)cc2)nc2ccccc12 | n | n | 89.1µM | n | n | n
O=C1C(Cl)=C(NCCN2CCOCC2)C(=O)c2ncccc21 | 5.9µM | x | u | u | n | x
CCOc1ccc(NCc2cccn2-c2nnc(N3CCC(C(=O)NCc4ccccc4Cl)CC3)s2)cc1 | n | n | n | 22.4µM | n | n
CN(C)CCN(C)C(=O)c1ccc(NC(=O)Nc2ccc(-c3nc(N4CCOCC4)c4ccn(CC(F)(F)F)c4n3)cc2)cc1 | u | x | 22.4µM! | u | n | x
CCc1ccc(CCOc2ccc(CC3SC(=O)NC3=O)cc2)nc1 (configuration not stated) | n | x | 31.6µM! | n | n | x
[O-][n+]1cccc(-c2nc3c(Cl)cccc3cc2[C@@H](Nc2ncnc3cccnc23)C(F)(F)F)c1 | x | x | n | x | x | x
CCCCC[C@H](O)C=C[C@H]1[C@H](O)CC(=O)[C@H]1CCCCCCC(=O)O | n | x | n | n | u | x
Cc1cccc(OCC(=O)Nc2nc3c(s2)CC(C(C)(C)C)CC3)c1C (configuration not stated) | n | n | u | n | n | n
COc1ccc(C(=O)Nc2ccc(S(=O)(=O)N(Cc3ccccc3)c3ccccc3)cc2)cc1 | n | n | n | 5µM | n | n
NC(=NCCCCCCN=C(N)N=C(N)Nc1ccc(Cl)cc1)N=C(N)Nc1ccc(Cl)cc1 | n | x | 35µM! | n | n | x
Cc1ncc(CCCN(C)C)cc1Nc1ncc2c(n1)-c1ccc(C(F)(F)F)cc1NC(=S)C2 | x | x | 31.6µM | x | x | x
CC1CCN(c2nnc(-n3cccc3CNc3cccc(F)c3)s2)CC1 | n | n | n | 5.62µM | n | n
O=S(=O)(c1ccccc1)n1nc(-c2ccco2)nc1NCc1ccccc1 | n | n | n | n | 13µM | n
Cc1ccc(-c2cc(C(=O)NCc3ccc(S(C)(=O)=O)cc3)c3ccccc3n2)cc1C | x | x | 50µM | x | x | x
N#Cc1nc(NCCCO)nc(Nc2ccccc2)n1 | x | x | n | x | x | x
COc1cccc(NC(=O)CC(=O)Nc2ccc3nc4n(c(=O)c3c2)CCCCC4)c1 | n | n | n | n | n | n
CCOc1ccccc1CN1CCc2nc(N3CCN(c4ccccc4F)CC3)ncc2C1 | n | n | n | 14µM | n | n
O=C1NC(=O)/C(=C\c2ccc(-c3ccc(F)cc3O)o2)S1 | x | x | 28µM | x | x | x
O=C(O)c1c(Cl)c(Cl)c(Cl)c(Cl)c1-c1c2cc(I)c(=O)c(I)c-2oc2c(I)c(O)c(I)cc12 | n | x | 3.55µM | n | n | x
CN1CCN(c2ccc(Nc3ncc4cc(C#N)c(=O)n(C5CCCC5)c4n3)cc2)CC1 | x | x | n | x | x | x
CCN(CC)CCOCCOC(=O)C1(c2ccccc2)CCCC1 | x | x | 10µM | n | n | x
Cc1ccc(-c2cc(C(=O)NCc3ccc(S(N)(=O)=O)cc3)c3ccccc3n2)cc1C | x | x | n | x | x | x
O=C(Nc1ccc(Oc2ccccc2)cc1)c1ccc(F)c(S(=O)(=O)N2CCN(c3ccccc3F)CC2)c1 | n | n | n | 2µM | n | n
C=C1C(=O)OC[C@@H]1C/C=C(\C)CC1CC(C)C(=O)O1 (some centres not stated) | x | x | n | x | x | x

Source: PubChem BioAssay
